This is an account of results in PubChem BioAssay (NCI).

Molecules are shown by their SMILES. Compounds without any hit were thinned out: in the full panel of roughly 83,000, 20% have a hit.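 A percent growth of 40 corresponds to 60% growth inhibition; 0 means no net growth; -100 means all cells died. Active threshold: below 10.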 Values without a mark were called inactive. The source made the active and inactive calls.

In this test the test system is MDA-MB-231 breast. In words: NCI-60 one-dose screen, 48 h (100 = growth as untreated, 0 = no growth, -100 = all killed). The settings on record: 10 µM unless noted.
For the compound `C=C(C)[C@@H]1CC[C@]2(C(=O)OC)CC[C@]3(C)[C@H](CC[C@@H]4[C@@]5(C)C/C(=C/c6cccc(I)c6)C(=O)C(C)(C)[C@@H]5CC[C@]43C)[C@@H]12`, the growth was 98.4%.

As to `N#Cc1c(-c2ccc(Cl)cc2)nc(NN=Cc2ccco2)nc1N1CCOCC1`, the growth is 74.5%.

`C=CC(=O)Nc1cccc(Nc2nc(SC)nc(-c3cccc([N+](=O)[O-])c3)c2C#N)c1`: the growth was 52.2%.

For the compound `COc1ccc(/C=C/C(=O)c2ccc(O)c(CN3CCN(c4cc5c(cc4F)c(=O)c(C(=O)O)cn5C4CC4)CC3)c2)cc1`, the growth is 50.6%.

`COc1cc2nc(N3CCCC3)nc(Nc3ccccc3)c2cc1OC`: the growth was -69.4% (active).

For `COc1cccc(-c2nc3sccn3c2-c2ccnc(NCCNS(=O)(=O)c3ccccc3)c2)c1`, the growth was 58.9%.

`COc1cc(/C=C/C(=O)c2c(C)oc3nc[nH]c(=O)c23)cc(OC)c1OC`: the growth was 86.7%.

As for `C=C(C)[C@@H]1CC[C@]2(C(=O)OC)CC[C@]3(C)[C@H](CC[C@@H]4[C@@]5(C)C/C(=C/c6ccc(OC)cc6)C(=O)C(C)(C)[C@@H]5CC[C@]43C)[C@@H]12`, the growth is 108%.

Take `O=S(=O)(Nc1ccc(I)cc1F)c1ccc(-c2cnc(C3CC3)o2)cc1`: the growth was 61%.

With `COc1cc2nc(N3CCCC3)nc(NCCc3ccccc3)c2cc1OC`, the growth was 59.3%.

As to `COc1ccc(Nc2nc(SC)nc(-c3cccc([N+](=O)[O-])c3)c2C#N)cc1`, the growth was 45.1%.

For the compound `COc1cc(CNc2oc(-c3ccccc3)c(-c3ccccc3)c2C#N)cc(CN2CCN(C)CC2)c1O`, the growth is 75.3%.

In the case of `COc1ccc(-c2nc3ccc(-c4nc5ccc(N6CCN(c7ccncc7)CC6)cc5[nH]4)cc3[nH]2)cc1OC`, the growth is 63%.

Take `O=C1/C(=C/c2cn(-c3ccccc3)nc2-c2ccccc2)SC(=S)N1CCc1ccccc1`: the growth was 106%.

As to `CCCN1CCN(c2ccc3nc(-c4ccc5nc(-c6ccc(OCC)cc6)[nH]c5c4)[nH]c3c2)CC1`, the growth was 84.8%.

For `COc1cccc(-c2nc3sccn3c2-c2ccnc(NCCCNS(=O)(=O)c3cccc(F)c3)c2)c1`, the growth was 65.4%.

As to `Cn1c(=O)c2c(nc3n(-c4ccc(Cl)cc4Cl)c(Sc4nc(-c5ccccc5)c(C#N)c(=O)[nH]4)cn23)n(C)c1=O`, the growth is 27.7%.

In the case of `O=C(/C=C/c1ccccc1)c1ccc(O)c(CN2CCN(c3cc4c(cc3F)c(=O)c(C(=O)O)cn4C3CC3)CC2)c1`, the growth is 33.3%.

Take `C=CC(=O)Nc1cccc(-c2nc(SC)nc(Nc3ccccc3OC)c2C#N)c1`: the growth was 33.2%.

Take `COc1cccc(-c2nc3sccn3c2-c2ccnc(NCCNS(=O)(=O)c3ccc(F)cc3)c2)c1`: the growth is 55.6%.

Take `COc1cc2nc(N3CCCC3)nc(NCc3ccccc3)c2cc1OC`: the growth was 68.9%.

Regarding `N#Cc1c(-c2ccc(Cl)cc2)nc(N/N=C/c2cccc(Br)c2)nc1N1CCOCC1`, the growth was 103%.

Regarding `CSc1nc(-c2cccc(NC(=O)CCl)c2)c(C#N)c(=O)n1C`, the growth was 65.9%.

Turning to `C=CC(=O)Nc1cccc(-c2nc(SC)nc(NCCc3ccc(OC)c(OC)c3)c2C#N)c1`, the growth was 64.1%.

On to `O=C(/C=C/c1cccc([N+](=O)[O-])c1)c1ccc(O)c(CN2CCN(c3cc4c(cc3F)c(=O)c(C(=O)O)cn4C3CC3)CC2)c1`, for which the growth is 54.4%.

In the case of `COc1cc(/C=C/C(=O)c2ccc(O)c(CN3CCN(c4cc5c(cc4F)c(=O)c(C(=O)O)cn5C4CC4)CC3)c2)cc(OC)c1OC`, the growth is 76.7%.

`CC(C)(O)c1cn(CCCCN2C(=O)C(=O)c3ccccc32)nn1`: the growth was 99.7%.

For `COC(=O)[C@]12CCC(C)(C)C[C@H]1[C@H]1C(=O)C[C@@H]3[C@@]4(C)c5c([nH]c6ccccc6c5=O)C(C)(C)[C@@H]4CC[C@@]3(C)[C@]1(C)CC2`, the growth is 86.4%.

For `N=C(N)c1ccc(-c2ccc(-c3ccc4ccccc4c3)s2)s1`, the growth was -36.8% (active).

For `C=CC(=O)Nc1cccc(-c2nc(SC)nc(NCCN3CCOCC3)c2C#N)c1`, the growth was 87.9%.

For the compound `COc1cc(C=Nc2oc(-c3ccccc3)c(-c3ccccc3)c2C#N)cc(CN2CCCCC2)c1O`, the growth was 106%.

Regarding `CC1=NN(c2nc(-c3ccc(Cl)cc3)c(C#N)c(N3CCOCC3)n2)C(=O)C1`, the growth was 91.9%.

For `COc1cccc(Nc2nc(SC)nc(-c3cccc([N+](=O)[O-])c3)c2C#N)c1`, the growth is 65.8%.

With `CSc1nc(NCCO)c(C#N)c(-c2cccc([N+](=O)[O-])c2)n1`, the growth was 86.5%.

As to `Cn1c(O)c(N=NC(=O)c2cc(-c3ccccc3)on2)c2ccccc21`, the growth is 95.6%.

Take `CSc1nc(Nc2cccc(NC(=O)/C(C#N)=C/c3c(Cl)cccc3Cl)c2)c(C#N)c(-c2cccc([N+](=O)[O-])c2)n1`: the growth was 52.5%.

Consider `COc1ccc(-c2nc3ccc(-c4nc5ccc(N6CCN(c7ccccc7)CC6)cc5[nH]4)cc3[nH]2)cc1OC`, for which the growth is -22% (active).

For the compound `O=C(N=Nc1c(O)[nH]c2ccccc12)c1cc(-c2ccccc2)on1`, the growth is 93.1%.

`O=C1CC(=NCC(=O)n2c(-c3ccccc3)nc3ccccc32)NN1`: the growth is 90.1%.
